Bioassay records as filed in PubChem BioAssay.
This is a sample that favours compounds with a hit; in the whole collection about 2% have one here.
PfGluPho inh = PfG6PD (Plasmodium falciparum) enzyme inhibition; 0.78% of 350,000 active; inhibition, % at 20 µM; PfGluPho enzyme, NADPH resazurin-diaphorase fluorescence;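 active = inhibition reaching at least a set limit at 20 µM in the primary screen, cut at about 59% in these data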;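 also: 0% = DMSO wells with substrate and 100% = DMSO wells lacking glucose-6-phosphate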
A3G deaminase = blocks human APOBEC3G single-stranded DNA deamination; AID 493012; Q9HC16; recombinant A3G, ssDNA deamination FAM/TAMRA fluorescence; inhibition, % at 20 µM; 0.28% of 330,000 active;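 active = inhibition of at least 40% at 20 µM, with no more than 30% in the related APOBEC3A deaminase screen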;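 also: plate controls were DMSO wells with A3G for no effect and wells lacking A3G enzyme for full effect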
A3A deaminase = inhibitors of human APOBEC3A DNA deaminase | P31941 | recombinant A3A, FAM/TAMRA ssDNA deamination fluorescence | inhibition, % at 20 µM | 0.41% of 330,000 active | AID 493011;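 active = at least 40% inhibition at 20 µM here, with at most 30% in a related deaminase screen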;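 also: plate controls were A3A with DMSO for no effect and wells lacking A3A enzyme for full effect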
NPR1 activator = GC-A (human) enzyme activation | P16066 | HEK293 GC-A cells, cGMP TR-FRET, EC30 ANP; 0% at EC30 ANP, 100% saturating ANP | activation, % at 10 µM | 0.14% of 370,000 active | AID 1671463; in the data active = activation above about 40%
Target sequence (P16066 whole entry, looked up): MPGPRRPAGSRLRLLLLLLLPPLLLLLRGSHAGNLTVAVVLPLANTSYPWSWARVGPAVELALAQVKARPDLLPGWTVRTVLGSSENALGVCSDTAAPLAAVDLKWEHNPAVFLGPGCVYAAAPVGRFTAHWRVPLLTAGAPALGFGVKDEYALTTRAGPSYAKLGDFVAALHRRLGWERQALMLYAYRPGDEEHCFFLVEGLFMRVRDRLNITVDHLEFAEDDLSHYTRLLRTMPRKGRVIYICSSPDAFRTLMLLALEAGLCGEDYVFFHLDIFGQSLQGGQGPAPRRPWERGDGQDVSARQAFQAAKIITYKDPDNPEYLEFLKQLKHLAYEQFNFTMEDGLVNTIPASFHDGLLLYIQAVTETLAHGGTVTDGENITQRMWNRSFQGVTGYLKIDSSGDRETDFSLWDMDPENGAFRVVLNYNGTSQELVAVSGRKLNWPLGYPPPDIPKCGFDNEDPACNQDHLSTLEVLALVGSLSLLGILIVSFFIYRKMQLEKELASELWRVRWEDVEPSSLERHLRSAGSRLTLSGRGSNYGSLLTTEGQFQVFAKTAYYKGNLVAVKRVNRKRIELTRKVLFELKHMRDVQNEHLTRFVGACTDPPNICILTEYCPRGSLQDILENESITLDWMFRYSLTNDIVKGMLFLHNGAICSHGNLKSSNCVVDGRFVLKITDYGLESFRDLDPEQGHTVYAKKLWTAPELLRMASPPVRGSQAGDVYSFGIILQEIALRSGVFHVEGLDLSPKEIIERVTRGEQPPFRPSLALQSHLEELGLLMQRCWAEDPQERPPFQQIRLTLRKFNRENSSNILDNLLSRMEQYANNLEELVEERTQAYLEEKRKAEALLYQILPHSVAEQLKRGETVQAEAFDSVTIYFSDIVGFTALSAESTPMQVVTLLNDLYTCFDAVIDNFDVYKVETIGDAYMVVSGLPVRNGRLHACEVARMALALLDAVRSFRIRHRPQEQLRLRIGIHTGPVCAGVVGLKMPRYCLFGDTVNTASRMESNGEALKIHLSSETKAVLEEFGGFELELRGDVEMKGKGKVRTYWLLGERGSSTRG
NPR2 activator = GC-B (human) receptor activation; HEK293-GC-B cells, CNP EC30, cGMP TR-FRET; 0% at EC30 CNP, 100% saturating CNP; activation, % at 10 µM; 0.11% of 370,000 active;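 active = activation at 10 µM reaching about 35% in either raw or pattern-adjusted values, limit read from the data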
Neddyl block = inhibitors of human cullin neddylation; AID 651699; inhibition, % at 25 µM; TR-FRET cullin neddylation, biochemical; 0.58% of 360,000 active; in the data active = inhibition above about 36%
PfGluPho conf = PfG6PD inhibition, single-dose confirmed; 34% of 2,400 active; inhibition, % at 20 µM; shares compounds with PfGluPho inh; recombinant PfGluPho, NADPH-diaphorase-resazurin fluorescence;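 active = inhibition of at least 50% at 20 µM in any single replicate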;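 also: 0% = DMSO with substrate and 100% = DMSO lacking glucose-6-phosphate substrate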
Diaph ctr 10uM = counter-screen for P. falciparum G6PD inhibitors: diaphorase inhibitors, oxidizers; shares compounds with PfGluPho inh; diaphorase-coupled resazurin reduction, fluorescence, NADPH 10 uM; inhibition, % at 20 µM; 39% of 820 active; AID 504862;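 active = average inhibition reaching 50% or more with the compound at 20 µM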;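 also: resorufin red fluorescence formed as diaphorase reduces resazurin using NADPH; 0% = DMSO with enzyme and 100% = DMSO without enzyme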
Diaph ctr 30uM = inhibits diaphorase or oxidizes, flagging false PfG6PD hits; 29% of 820 active; inhibition, % at 20 µM; Diaphorase/resazurin coupled assay, resorufin fluorescence, 30 uM NADPH; shares compounds with PfGluPho inh;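 active = inhibition averaging 50% or more, tested at 20 µM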;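 also: 0% = DMSO with enzyme and 100% = DMSO wells lacking diaphorase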
* hit, by the source's call; · = no result shown.

SMILES	PfGluPho inh	A3G deaminase	A3A deaminase	NPR1 activator	NPR2 activator	Neddyl block	PfGluPho conf	others
COCCOC(=O)c1c(C)n(C)c2ccc(OC(=O)c3c(OC)cccc3OC)cc12	59.5*	27.5	2.3	8.2	7.7	-26.0	25.6
O=C(Cn1c(=O)n(Cc2ccco2)c(=O)c2c3c(sc21)CCCCC3)c1ccccc1	22.3	31.0	56.9	-9.2	-2.5	-20.4	·
Cc1ccc(-n2[nH]c(C)c(/C=N/NC(=O)c3ccc(O)cc3O)c2=O)cc1	7.7	-8.0	-5.2	·	·	·	·
Cc1ccc(C)c(CN2C(=O)COc3ccc(C(=O)c4ccccc4C(=O)O)cc32)c1	61.3*	-4.7	0.5	-2.0	1.0	-2.3	39.8
O=c1ccn(-c2cccc(C(F)(F)F)c2)nc1-c1ccn(-c2ccccc2)n1	90.7*	-6.1	-3.1	7.0	7.8	-12.9	72.6*	Diaph ctr 10uM=65.8*;Diaph ctr 30uM=55.3*
C/C=C/c1ccc(O)c(OC)c1	14.8	2.7	-3.0	3.9	-3.8	7.3	·
Cc1cc(C)cc(N(CC(=O)NC2CCC(C)CC2)S(=O)(=O)c2cccs2)c1 (stereo unspecified)	·	·	·	-10.2	-13.9	·	·
C[C@H](O)[C@@H]1CN2CCc3ccc(N4CCOCC4)cc3[C@@H]2C[C@@H]1N(C)C(=O)c1cccc(Cl)c1	·	·	·	1.0	-1.3	·	·
C=CCN1C(=O)[C@@H](CC(=O)NCc2ccc(C)o2)[C@]2(C(=O)OC)CCCCC=C12	·	·	·	-1.3	-2.2	·	·
Cc1ccc(-c2nn(-c3ccccc3)cc2C=O)o1	20.3	-2.2	-0.8	-3.4	-2.1	11.4	·
CC/C(=N/Nc1ccc(Cl)cc1)c1cnnc(SC)n1	34.2	18.5	-0.9	-1.9	0.9	-4.2	·
[O-]/[N+](=C\c1ccncc1)c1ccccc1	73.5*	-3.3	-5.6	1.4	0.5	-2.9	52.3*	Diaph ctr 10uM=35.3;Diaph ctr 30uM=9.1
CCOc1ccccc1NS(=O)(=O)c1cccs1	98.7*	0.4	1.6	3.9	-0.8	0.3	71.7*	Diaph ctr 10uM=67.6*;Diaph ctr 30uM=61.2*
O=C(NCCn1cc(SCc2ccc(F)cc2)c2ccccc21)c1c(F)cccc1F	86.1*	-7.0	-4.7	-7.3	-4.8	1.0	-11.4
COCc1[nH]nc2c1C(c1cccc(C(F)(F)F)c1)N(c1ccc(OC)cc1)C2=O (stereo unspecified)	·	·	·	-25.8	-26.7	·	·
CN1C2=N[C@@H](c3ccccc3)CC(=O)N2/C(=C\c2ccccc2)[C@H]1c1ccccc1	·	·	·	-30.6	-35.0	·	·
COC(=O)C1CCN(C(=O)CCn2nnc(-c3cccs3)n2)CC1	·	·	·	3.1	10.9	·	·
Cc1ccc(/C=C/C(=O)NCc2ccc3c(c2)OCO3)o1	78.1*	-3.5	0.9	2.8	1.8	-9.3	30.2
Cc1csc(NC(=O)c2ccc(COc3ccccc3F)o2)n1	·	·	·	18.0	16.5	·	·
[O-]/[N+](=C/c1ccc(F)cc1)c1ccccc1	44.4	-0.1	-0.3	8.1	7.3	15.4	·
O=C(NC1CCCCN(Cc2cccc(Cl)c2)C1=O)c1ccc(-c2ccccc2)cc1 (stereo unspecified)	·	·	·	0.4	-3.2	·	·
COc1ccc(-c2cc3nc(C)cc(C)n3n2)cc1	60.5*	-0.1	3.5	1.7	-3.2	·	20.2
c1cc[n+](CCCC[n+]2ccccc2)cc1	-15.7	2.0	-3.8	-1.1	4.9	-4.0	·
Cc1ccc(-n2c(C)cc(C(=O)CSc3nncs3)c2C)cc1	62.1*	1.4	-3.9	1.4	-2.3	-7.8	23.2
CCC(C)(C)NC(=O)C(c1ccc(C)cc1)N(Cc1cccs1)C(=O)c1ccc2c(c1)OCCO2 (stereo unspecified)	62.3*	-4.8	-5.5	-8.0	-4.2	-6.5	-29.3
SMILES	PfGluPho inh	A3G deaminase	A3A deaminase	NPR1 activator	NPR2 activator	Neddyl block	PfGluPho conf	others
CC1(C)CC(=O)C2=C(C1)NC1=C(C(=O)c3ccccc31)C2c1ccc(Cl)cc1 (stereo unspecified)	67.6*	-2.1	4.8	-21.1	-9.6	-32.9	14.1
NC(=O)c1cc(NC(=O)COC(=O)CCCN2C(=O)c3cccc4cccc(c34)C2=O)cc(C(N)=O)c1	-13.9	-4.3	0.3	1.4	0.4	-35.1	·
O=C(O)CCS(=O)(=O)c1cccc2cccnc12	-0.8	-5.1	-1.6	4.8	2.1	-10.5	·
O=C(c1ccc2nc(-c3ccccc3)c(-c3ccccc3)nc2c1)N1CCCCC1	-18.0	-7.8	-2.5	-5.6	0.5	23.8	·
CN(CCOC(=O)c1cc2ccccc2o1)C1CN(Cc2cn(Cc3ccccc3C(F)(F)F)nn2)S(=O)(=O)C1 (stereo unspecified)	·	·	·	-0.6	-1.9	·	·
Cc1ccc(NC(=O)c2cc([N+](=O)[O-])ccc2N2CCOCC2)cc1S(=O)(=O)N(C)C	78.1*	-5.5	0.0	-2.1	3.6	-30.0	35.2
CN(C)CCCNC(=O)c1cc(C(=O)c2ccccc2)c[nH]1	-4.9	-5.1	1.4	0.8	-5.9	-1.2	·
Brc1ccc2nc(-c3c[nH]c4ccccc34)cn2c1	93.3*	-18.1	-5.7	3.1	-3.9	-292.3	32.1
CC(=O)Nc1ccc2c(c1)Cc1cc(N3C(=O)C=CC3=O)ccc1-2	111.1*	·	·	28.2	21.8	3.4	100.0*	Diaph ctr 10uM=-14.2;Diaph ctr 30uM=-15.0
NNC(=O)Cn1c(-c2ccccn2)nc2ccccc21	8.8	-2.6	0.4	-0.2	1.9	11.6	·
O=C1CCC[C@H]2C[C@H](NCc3ccccc3Cl)CC[C@]23CCCN13	·	·	·	-2.7	1.2	·	·
Cc1[nH]c2ccccc2c1/C=N/NC(=O)c1cccc(S(=O)(=O)Nc2cccc(C(F)(F)F)c2)c1	65.6*	0.7	-3.1	2.2	-0.8	·	15.3
Clc1ccc2[nH]cc(-c3nnnn3-c3ccccc3)c2c1	96.5*	2.1	1.8	-24.3	-15.3	7.4	36.4
Clc1ss/c(=N\c2ccccn2)c1Cl	63.7*	2.3	-2.3	6.4	2.5	28.3	-5.8
COc1cc(/C=C/C(=O)OCC(=O)Nc2ccc(C)c(S(=O)(=O)N3CCCCC3)c2)ccc1O	11.8	-6.2	1.2	-3.1	-6.0	37.0	·
COC(=O)C1=C(C)N(Cc2cccc(C(F)(F)F)c2)C(=NCC2CC2)NC1c1cccc(C(F)(F)F)c1 (stereo unspecified)	·	·	·	-23.5	-16.6	·	·
COC(=O)[C@H](CC(C)C)N1Cc2cc(OC)cc(OC)c2-c2ccccc2S1(=O)=O	64.5*	-0.7	1.5	-4.2	-4.4	·	12.2
C[C@@H]1/C=C/CC(=O)N2[C@H](CC(=O)N[C@@H]1c1ccccc1)C[C@@H](C)[C@H]2c1ccccc1	·	·	·	-1.0	-0.4	·	·
O=c1c2ccccc2sn1-c1cc(S(=O)(=O)N2CCOCC2)ccc1N1CCCC1	112.4*	36.0	1.0	3.4	13.2	-15.4	107.2*	Diaph ctr 10uM=-10.3;Diaph ctr 30uM=-6.6
Cc1ccc(SCCC(=O)N/N=C/c2ccccc2O)cc1	76.9*	-2.0	-1.8	6.9	-1.0	34.3	34.4
COC(=O)c1sc(S(=O)(=O)Nc2c(C)nn(C)c2C)c(C(=O)OC)c1C	-0.3	-6.2	-2.9	3.8	2.2	2.8	·
